LASV entry inh = inhibitors of Lassa virus binding or cell entry | Potency, µM (top dose mostly 37.9 µM), for the others: at the highest dose activity change, negative = inhibition, hits mostly inhibitors | hit rate 1.2% among 300,000 | Lassa virus pseudotype entry inhibition, cell reporter; calls by dose curve; tested in HEK293 cells; note: potency is the fitted concentration of half-maximal effect; nearly all actives have a fitted effect of over 50% in size
VACV mCherry inh = vaccinia inhibition (mCherry reporter); Potency, µM (highest dose often 36.5 µM), inactives show at the top dose activity change, negative = inhibition, hits mostly inhibitors; Vaccinia virus mCherry reporter infection, fluorescence; hit rate 0.63% among 310,000; calls by dose curve; tested in A549 cells; note: potency is the fitted concentration of half-maximal effect; nearly all actives have a fitted effect of over 35% in size
HCMV antiviral = blocks human cytomegalovirus replication; HFF cells, HCMV-luciferase reporter, 72 h; active compounds read low; activity change, negative = inhibition, % at 57.5 µM; hit rate 4.5% among 410,000; in the data active = activity change below about -60%; inconclusive = no clear call, values can overlap the other calls; inactive = above about -39%
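Two-dose cell screen: HFF monolayers treated with compounds and infected with luciferase-expressing HCMV at 1 PFU/cell, 72 h at 37C, then lysed for luciferase measurement.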
VACV Venus inh = vaccinia inhibition (Venus reporter); Vaccinia virus Venus reporter expression, fluorescence; Potency, µM (series often up to 36.5 µM), for inactives: at the top dose activity change, negative = inhibition, actives largely listed as inhibitors; hit rate 0.46% among 330,000; calls by dose curve; tested in A549 cells; note: potency is the fitted concentration of half-maximal effect; nearly all actives have a fitted effect of over 30% in size
FMDV antiviral = foot and mouth disease virus antiviral activity; FMDV antiviral cell-based qHTS; Potency, µM (doses to about 57.9 µM), inactives show at the top dose activity change, negative = inhibition, usual class: inhibitors; hit rate 1.2% among 410,000; AID 1159524; calls by dose curve; tested in HEK293T cells; note: read-out not given here; potency is the fitted concentration of half-maximal effect; nearly all actives have a fitted effect of over 45% in size
Marburg entry inh = inhibitors of Marburg virus binding or cell entry. AID 540276. hit rate 1.8% among 300,000. Marburg virus pseudotyped entry inhibition, cell reporter. Potency, µM (top dose mostly 37.8 µM), for the others: top-dose activity change, negative = inhibition, usual class: inhibitors; calls by dose curve; tested in HEK293 cells; note: potency is the fitted concentration of half-maximal effect
* = called active by the depositor; i = inactive; ? = inconclusive; · = no result given; ! = repeats disagree; [ ] = remark or other dose. In the library only some 6.5% were active in any assay of this set; here they are far more common. % is set by controls: 0 for no effect and ±100 for the full control effect.

SMILES | LASV entry inh | VACV mCherry inh | HCMV antiviral | VACV Venus inh | FMDV antiviral | Marburg entry inh
O=C(C1CCCN(S(=O)(=O)c2cccc3nonc23)C1)N1CCN(c2cccc(Cl)c2)CC1 (stereo unspecified) | 4.9%[46.1 µM] | -8.2% | -64.9*! | -12.1% | -7.6% | 23.1µM*!
Fc1ccccc1SCc1nnc(-c2ccccc2Br)o1 | ? | -8.6% | -35.1 | -0.9% | -41.9% | 5.01µM*
COCc1ccc([C@@H]2C[C@H]3CN(Cc4ccccc4C)C(=O)[C@]34CCCN24)o1 | · | · | -29.3 | · | 38.8% | ·
Cc1snc(S(=O)(=O)/C(C#N)=N/Nc2cccc(C(F)(F)F)c2)c1C#N | 5.4% | 11.2µM* | · | ? | 27.7% | 0.4%
COc1cc2c(c(OC)c1OC)-c1ccc(O)c(=O)cc1C(NC(C)=O)CC2 (stereo unspecified) | -26.3% | -20.9% | · | ? | -8.0% | ?
COc1cc2c(c(OC)c1OC)-c1ccc(OC)c(=O)cc1C(NC(C)=O)CC2 (stereo unspecified) | · | -28.6% | -87.2* | ? | -5.5% | ·
CCn1c(SCc2c(F)cccc2Cl)nc(=O)c2c(C(=O)OC)cc(C3CC3)nc21 | 7.0%[46.1 µM] | -21.0% | -13.0 | -14.7% | -28.0% | ·
CCOC(=O)/C=C/[C@@H](CCCCOCc1ccccc1)NC(=O)C(F)(F)F | · | · | -7.4 | · | · | ·
Clc1ccc(Nc2nc(-c3ccccc3)c3cc(Cl)ccc3n2)cc1 | 3.5%[46.1 µM] | -0.5% | -60.5* | -16.3% | -18.7% | ·
Fc1ccc(C(c2ccc(F)cc2)N2CCN(C/C=C/c3ccccc3)CC2)cc1 | 13µM* | -10.2% | -37.4 | ? | ? | 7.08µM*
COc1cc(CC(=O)NC2CCCc3ccccc32)cc(OC)c1OC (stereo unspecified) | -16.7%[46.1 µM] | i | -29.2 | 0.0% | 20.7% | ?
C(=C\c1ccccc1)/CN1CCN(C(c2ccccc2)c2nnnn2Cc2ccccc2)CC1 (stereo unspecified) | · | 13.2% | 6.8 | -10.8% | -7.8% | ·
Cc1csc(SCc2nnc(-c3ccccc3Br)o2)n1 | -25.4% | 1.9% | 157.9 | -3.8% | · | -12.9%
COc1cc(=O)n2c(c1C(=O)N(C)Cc1nccs1)CCN(Cc1cc3ccccc3s1)CC2 | · | -4.1% | · | 0.0% | -10.7% | ·
Cc1cccc(N2CCN(C(=O)C3CCCN(S(=O)(=O)c4ccc(Br)s4)C3)CC2)c1C (stereo unspecified) | ? | -14.3%[7.34 µM] | -61.7* | -9.6%[7.34 µM] | ? | ?
Cn1c(Cl)cnc1C1CC(=O)c2cc(Cl)ccc2O1 (stereo unspecified) | ? | -1.8% | -95.7* | -13.6% | 20µM* | 10µM*
Oc1ccccc1CNc1cccc2cccnc12 | ? | -1.8% | -5.0 | 9.0% | 68.6% | ?
Cc1ccccc1CN1[C@H](C)[C@H](c2ccccc2)OCCS1(=O)=O | · | -26.3% | · | -16.3% | · | ·
Cc1cc(Br)ccc1SCC(=O)NCC(c1ccco1)N1CCCCC1 (stereo unspecified) | -18.4% | i | -17.2 | -4.4% | -22.6% | ?
Oc1c(C(Nc2nc3ccccc3s2)c2ccco2)ccc2cccnc12 (stereo unspecified) | ? | 2.82µM* | -97.6* | ? | 25.7% | ?
CC1CN(C(=O)/C=C/c2ccc([N+](=O)[O-])s2)CC(C)O1 (stereo unspecified) | ? | ? | -67.6* | ? | 12.6% | 11.2µM*
CC(C)Cc1nc2cc(NS(=O)(=O)N(C)C)cc(C(=O)N3CCSCC3)c2n1C | · | -0.8% | · | 0.8% | 22.5% | ·
O=C1NC[C@H](CCCCN2C[C@H](Cc3ccc(O)cc3)N(CC3CCCCC3)C(=O)C2=O)N(CCc2ccc(O)cc2)C1=O | · | 1.9% | -35.2 | 3.6% | -9.8% | ·
NC(=S)N/N=C/c1c(O)ccc2ccccc12 | · | · | ? | · | 2.1% | ·
CC(=O)Nc1ccc(CN(C)c2c(C)nc3ccc(C(=O)NCCCn4ccnc4)cn23)cc1 | · | 53.4% | 7.5 | 1.2% | -5.6% | ·
SMILES | LASV entry inh | VACV mCherry inh | HCMV antiviral | VACV Venus inh | FMDV antiviral | Marburg entry inh
CSCCC(c1nnnn1C1CCCCC1)N1CCC(n2c(=O)[nH]c3ccccc32)CC1 (stereo unspecified) | · | -5.0% | -93.2* | -7.3% | ? | ·
CCC(=O)Nc1cccc(C(=O)/C=C/c2cccs2)c1 | · | -14.5% | -61.6* | -27.3% | 10.9% | ·
CCCCCCCOc1ccc(CC(=O)NO)cc1 | · | -21.8% | · | -19.4% | · | ·
COCC(=O)Nc1cc(C(=O)NCCc2ccccc2)ccc1Cl | 10µM* | -9.7% | -15.1 | -8.7% | -15.3% | ?
CC(=O)N1CCN(Cc2ccc(Cl)nc2)CC1 | -1.8%[46.1 µM] | i | -78.2* | -10.3% | -8.0% | 11.1%[46.1 µM]
COc1ccc(CNC(=O)CCS(=O)(=O)c2ccc3c(c2)oc(=O)n3C)cc1 | -14.2%[46.1 µM] | -14.8% | -17.3 | -11.8% | -9.9% | 9.2%[46.1 µM]
O=C(NC1CC(=O)N(c2ccccc2)C1)C1CCCCC1 (stereo unspecified) | 23.6%[46.1 µM] | -12.1%[7.34 µM] | 47.7 | -10.2%[7.34 µM] | -18.5% | ·
CCc1ccc(OCC(=O)Nc2ccc(Cl)c(-c3nc4ncccc4o3)c2)cc1 | -2.1%[46.1 µM] | -1.5% | -2.5 | -1.5% | ? | ·
CCOCC(=O)Nc1cc(C(=O)NCCc2ccccc2)ccc1Cl | 0.7%[46.1 µM] | -0.5% | 44.3 | 2.2% | 52.4% | ?
O=C(Nc1ccc2c(c1)OCO2)c1cc(C2CCCCN2C(=O)CCCc2ccccc2)on1 (stereo unspecified) | · | i | -13.5 | -14.1% | -8.0% | ·
O=C1C=CC(=O)C(C2=C3C(=O)N(CCc4ccccc4)CC(=O)N3CCC2)=C1 | ? | -12.0% | -99.1* | -0.4% | ? | -5.2%
Cc1cccc(C)c1NC(=O)c1csc2c1CCCC2 | · | -19.8% | -28.0 | -14.4% | -3.8% | -0.1%[46.1 µM]
CCCn1c(SCC(=O)NC2CCCC2)nnc1-c1cccnc1 | · | -11.0% | -28.3 | -7.6% | 10.2% | ?
Brc1ccc2nc(-c3ccc(CN4CCC5(CC4)CNc4ccccc45)cc3)c(-c3ccccc3)nc2c1 | · | · | -12.4 | · | · | ·
COC(=O)c1ccc2c(c1)C(NC(C)=O)CCc1cc(OC)c(OC)c(OC)c1-2 (stereo unspecified) | ? | i | -80.7* | ? | -13.5% | ?
COc1ccccc1CNC(=O)c1cc(S(=O)(=O)N2CCCC(C)C2)cn1C (stereo unspecified) | ? | -4.8% | 14.9 | -8.0% | -20.5% | ·
O=C(CCS(=O)(=O)Cc1ccccc1)Nc1nc2c(s1)CCCC2 | ? | -28.3% | -60.7* | ? | · | ?
COc1ccccc1OCC(=O)Nc1nc2c(s1)CCCC2 | · | · | -66.9* | · | 19.5% | ·
O=C(C1CCC(CNS(=O)(=O)c2ccc(Br)s2)CC1)N1CCN(c2ccc(F)cc2)CC1 (stereo unspecified) | 1.1%[46.1 µM] | -20.4% | -13.5 | -18.8% | ? | ?
CCn1c(-c2ccccc2F)nc2cc(NC(C)=O)cc(C(=O)N(C)Cc3ccccn3)c21 | · | i | · | -24.5% | -12.2% | ·
CCC(C)Sc1ccc([C@H]2N[C@@](C)(C(=O)OC)[C@H]3C(=O)N(C)C(=O)[C@@H]23)cc1 (stereo partly specified) | · | -6.2% | 10.9 | -12.3% | -13.2% | ·
O=C(O)c1ccc(-c2noc(-c3cccc(F)c3)n2)cc1 | · | · | 18.5 | · | 11.6% | ·
